# Reference: PubChem BioAssay AID1018 (Sanford-Burnham Center for Chemical Genomics, 2008)
# The campaign covered roughly 200,000 compounds. About 15 (0.007%) were called active. The sample as a whole holds a higher share of actives than the screen did. Values without a mark were called inactive. Cut-off read from the data, not from the text of the source: active = displacement above about 50%; inactive = the rest.
# Biological target: E3 ubiquitin-protein ligase XIAP (Homo sapiens) (UniProt P98170)
# Test: XIAP antagonists, biochemical, IAP family, fluorescence polarization (AID 1018)
# Conditions: XIAP BIR domain, fluorescence polarization peptide displacement; at 20 µM; stronger effect = higher value
# Chain of E3 ubiquitin-protein ligase XIAP (Homo sapiens) (P98170 whole entry, looked up): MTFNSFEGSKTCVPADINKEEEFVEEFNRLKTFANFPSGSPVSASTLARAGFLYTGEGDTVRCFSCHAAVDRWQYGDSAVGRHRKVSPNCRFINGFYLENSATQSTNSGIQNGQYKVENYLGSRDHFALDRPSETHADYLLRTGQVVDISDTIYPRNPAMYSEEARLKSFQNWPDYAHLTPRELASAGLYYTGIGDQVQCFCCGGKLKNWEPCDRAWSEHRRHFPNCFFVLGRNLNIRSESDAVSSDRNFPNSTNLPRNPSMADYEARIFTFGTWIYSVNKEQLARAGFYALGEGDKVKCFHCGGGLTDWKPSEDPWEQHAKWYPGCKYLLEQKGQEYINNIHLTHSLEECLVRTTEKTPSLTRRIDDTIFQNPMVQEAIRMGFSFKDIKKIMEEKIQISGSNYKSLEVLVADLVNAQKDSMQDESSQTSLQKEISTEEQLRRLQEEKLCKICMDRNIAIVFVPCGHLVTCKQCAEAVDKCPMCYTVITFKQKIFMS
row,Structure (SMILES),displacement
1,O=[N+]([O-])c1c(NCCO)cc(N2CCC3(CC2)OCCO3)c2nonc12,-5.3%
2,Cc1ccc2nc(C3CCCN(C(=S)Nc4ccccc4C)C3)[nH]c2c1 (stereo unspecified),-10%
3,CCOC(=O)N1CCC(N2Cc3cccc(C(=O)Nc4ccc(OC)c(OC)c4)c3C2=O)CC1,1.9%
4,O=C(O)/C=C\C(=O)NCc1cccnc1,-9.2%
5,O=C(COC(=O)CCc1nc2ccccc2s1)Nc1cccc(S(=O)(=O)N2CCOCC2)c1,-5.8%
6,COc1ccc(/C(O)=C2/C(=O)C(=O)N(CCN(C)C)C2c2cccnc2)cc1OC (stereo unspecified),-8.8%
7,CCCOC(=O)c1sc2nc3c(cc2c1N)C(=O)CCC3,-6%
8,Cc1ccc(N2N=C(c3ccc(Br)cc3)CCC2=O)cc1,-4.4%
9,CC1(C)NC(C)(C)c2nonc2/C1=N\O,-3.8%
10,O=C(COC(=O)c1cccc(S(=O)(=O)N2CCc3ccccc32)c1)Nc1ccc(Cl)cn1,-4.3%
11,COc1ccc(N(CC(O)CN2CCCCC2)S(=O)(=O)c2ccc(C)cc2)cc1 (stereo unspecified),-3.7%
12,COc1cc(C)c(Cl)c(C)c1S(=O)(=O)NC1CC(C)(C)NC(C)(C)C1,-4.7%
13,COc1ccccc1CCc1nnc(CCC(=O)NCCCOc2cccnc2)o1,-4.3%
14,S=C(Nc1ccc(Cl)cc1)N1CCN(C2CCCCC2)CC1,-3.9%
15,CCOC(=O)C(=O)Nc1cc(Cl)ccc1C,-10.6%
16,O=c1[nH]c2cc3c(cc2cc1CN(Cc1cccnc1)C(=S)NCc1ccco1)OCO3,-8.9%
17,O=C(Nc1nnc(Cc2ccc(Cl)cc2)s1)C1CCCO1 (stereo unspecified),-3.9%
18,CC(=O)Nc1cccc(NC(=O)Nc2cccc(Cl)c2C)c1,-2.6%
19,CN1CCN(CC(O)COC(c2ccccc2)c2ccccc2)CC1 (stereo unspecified),-2.7%
20,CCCCCC(=O)N1CCN(CCN=CC2=C(O)CC(c3ccc(OC)c(OC)c3)CC2=O)CC1 (stereo unspecified),-3.4%
21,O=C(NC1CCCc2ccccc21)c1ccc(S(=O)(=O)N2CCOCC2)cc1 (stereo unspecified),-3.4%

row,Structure (SMILES),displacement
1,Cc1ccc(Sc2nc(C)cc(C)c2S(C)(=O)=O)cc1,-4.9%
2,CN(C)C(CNC(=O)Cc1cccc(C(F)(F)F)c1)c1ccco1 (stereo unspecified),-10.8%
3,O=C(NC1CCCC1)C(c1ccncc1)N(Cc1ccco1)C(=O)c1ccc(-c2ccccc2)[nH]1 (stereo unspecified),-0.5%
4,CC(C)CNC(=O)NC(=O)COc1ncnc2sccc12,-1.4%
5,CCN1CCCC1CNC(=O)Cn1cccc1C(=O)c1ccccc1 (stereo unspecified),-6.4%
6,Cc1ccc(-c2[nH]nc3c2C(c2ccccc2OC(=O)N2CCOCC2)C(C#N)=C(N)O3)cc1 (stereo unspecified),1.4%
7,CCOC(=O)C1(CC2CC2)CCN(S(=O)(=O)/C=C/c2ccccc2)CC1,-6.8%
8,CCOC(=O)/C=C/S(=O)(=O)c1ccc(NC(C)=O)cc1,-2.6%
9,CCc1ccc(C(=O)COC(=O)CNC(=O)c2ccc(N3C(=O)c4ccccc4C3=O)cc2)cc1,-2.7%
10,CN(C)c1nc(N)nc(CSc2nnnn2-c2ccccc2)n1,-5.7%
11,O=C(/C=C/c1ccco1)NCC(=O)N/N=C/c1ccccc1[N+](=O)[O-],-3.9%
12,CCOC(=O)C1=C(C)NC(=NC)SC1c1ccccc1 (stereo unspecified),-5%
13,O=C(CN1CCc2ccccc2C1)Nc1ccc(F)cc1F,-0.5%
14,O=C(Nc1ccccc1C(F)(F)F)NC1CCCCC1,-2.8%
15,Cc1ccc(C)c2[nH]c(=O)c(CN(Cc3ccco3)C(=S)NCC3CCCO3)cc12 (stereo unspecified),0.3%
16,CC(=O)Nc1ccccc1OCC(=O)NCCc1ccc(Cl)cc1Cl,-8.3%
17,CCN1/C(=C/c2ccc3cc(C)ccc3[n+]2CC)Sc2ccccc21,-5.1%
18,Nc1nc(-c2ccco2)nn1S(=O)(=O)c1ccc(Cl)cc1,-2.1%
19,O=C(COc1cccc(NC(=O)c2cccc([N+](=O)[O-])c2)c1)c1ccc(F)cc1,59.8% (active)
20,CCCc1nc(NCc2ccc3c(c2)OCO3)c2nnn(Cc3ccccc3Cl)c2n1,51.1% (active)
21,Cc1c(C(=O)C(=O)NCC2CCCO2)c2ccccc2n1C (stereo unspecified),-2.9%

row,Structure (SMILES),displacement
1,CCc1c(C)nc2c(Br)cccc2c1SCCC#N,-0.5%
2,Cc1nn(CCC#N)c2[nH]c(=O)cc(C(F)(F)F)c12,-4.9%
3,CC(/C=C1\SC(=S)N(NC(=O)c2ccccc2C)C1=O)=C\c1ccccc1,-1.8%
4,COCCN1CCN(c2c3c(nc4cc(-c5cccc(F)c5)nn24)CCC3)CC1,-10.3%
5,O=C(Nc1cn(-c2ccccc2)nc1-c1ccc(Cl)cc1)c1ccccc1,-8.1%
6,Cc1ccc(-n2c(-c3ccccc3)c[n+]3c2CCc2ccccc2-3)c(C)c1,-4.9%
7,CC(=C/c1ccc(C(C)C)cc1)/C=N/NC(=O)c1ccncc1,-6.3%
8,O=C(CNC(=O)c1ccc(N2C(=O)c3ccccc3C2=O)cc1)OCC(=O)c1ccccc1,-3.8%
9,CC1CCN(S(=O)(=O)c2ccc(N/N=C(/C#N)C(N)=O)cc2)CC1,-6.4%
10,CCN1CCN(C(=S)Nc2cc(S(=O)(=O)N(CC)CC)ccc2C)CC1,-2.7%
11,Fc1cccc(CSc2nc3ccncc3[nH]2)c1,-5.3%
12,Cc1cccc2cc(COC(=O)C(C)C)c(=O)[nH]c12,-4.3%
13,CC1CCCN(C(=O)c2ccc3c(=O)n(C4CCCC4)c(=S)[nH]c3c2)C1 (stereo unspecified),-8.7%
14,O=C(COC(=O)c1ccc[n+]([O-])c1)Nc1c(Br)cc([N+](=O)[O-])cc1Br,-4.5%
15,CC(=O)C1C(c2cccc(F)c2)NC(=O)NC1(O)C(F)(F)F (stereo unspecified),0%
16,CCCNC(=O)C12CCC(C)(c3nc4cc(C)c(C)cc4nc31)C2(C)C (stereo unspecified),-3%
17,COc1ccc(C(=O)NC(=S)N2CC(C)OC(C)C2)cc1OC (stereo unspecified),-1.8%
18,N=C1C(c2ccccc2)=C(O)CN1c1ccccc1N1CCOCC1,-6.4%
19,Fc1cccc(Cn2cc(C(=S)N3CCOCC3)c3ccccc32)c1,-4.3%
